Pf Dd2 inh – Plasmodium falciparum Dd2 growth inhibition | AID 1347417 | Potency, µM (titrated, usually from 28.9 µM), most hits filed as inhibitors | P. falciparum Dd2 growth, SYBR Green, 72 h | actives 4.3% (n = 120,000); active means well fitted inhibition curve with a large enough effect; further: nearly all actives have a fitted effect of over 65% in size
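Readout: SYBR Green fluorescence, 485 nm excitation, 535 nm emission, after ~16 h lysis at 37C. Before that, Dd2-infected red cells (2.5% hematocrit) grew 72 h with compound, 29 uM top final concentration.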
Large screens that a line does not name were inactive. The full list was thinned out, with hits kept by preference.

Cc1ccc(S(=O)(=O)c2cn(Cc3ccccc3)c3cc(N4CCCCC4)c(F)cc3c2=O)cc1	none
CC(=O)N1CCCC1c1nc2ccccc2n1Cc1cc(C)ccc1C (stereo not drawn)	none
CC(=O)N(C1CC1)C1CCOC2(CCN(C(=O)NCc3ccc(F)cc3)CC2)C1 (stereo not drawn)	none
COc1cc(OC)cc(C(=O)N2CCCN(c3cc(-c4ccc(C)c(C)c4)[nH]n3)CC2)c1	Pf Dd2 inh 11µM
COc1ccc(-c2nn3c(-c4ccccc4C)nnc3c3ccccc23)cc1	Pf Dd2 inh 11µM
CS(=O)(=O)N1CCCN(Cc2cn[nH]c2-c2ccc(F)cc2)CCNC(=O)CC1c1ccccc1 (stereo not drawn)	none
COC(=O)c1scc(-c2ccc(C)cc2)c1S(=O)(=O)Nc1cccc(Cl)c1C	none
COc1ccc(NC(=O)C2CCN(S(=O)(=O)c3cc(-c4noc(C)n4)ccc3C)CC2)cc1	Pf Dd2 inh 6.31µM
COC(=O)c1ccc(N2C[C@H]3OC(=O)N(Cc4ccccc4OC)[C@H]3C2)nc1	none
COc1ccc(S(N)(=O)=O)cc1C(=O)N1CCc2c(nc[nH]c2=O)C1	none
Cc1ccccc1CC(=O)NC1CCN(c2cc(-c3ccccc3)[nH]n2)C1 (stereo not drawn)	none
Cc1cc(C)c2c(N)c(C(=O)Nc3ccccc3C(F)(F)F)sc2n1	none
O=C(O)CCC(=O)N1Cc2ccccc2CC2(CCCN2Cc2cccnc2)C1 (stereo not drawn)	none
COCCN1C(=O)c2cccn2CC1CNC(=O)c1ccoc1 (stereo not drawn)	none
COc1ccc(-c2cc3ccc(O)c(CN4CCCC(C)C4)c3oc2=O)cc1 (stereo not drawn)	Pf Dd2 inh 1µM
COc1ccccc1CCN1CCC(CN(C)C(=O)CCc2ccccc2Cl)CC1	Pf Dd2 inh 8.9µM
O=C(NC[C@@H]1CCCO1)c1ncoc1C1CC1	none
CCN(CC)Cc1ccc2c(c1)CN(C(=O)c1cncc(Br)c1)CCO2	Pf Dd2 inh 8.9µM
CN(Cc1ccccc1)C(=O)C1(C)CCCc2cnc(N(C)C)nc21 (stereo not drawn)	none
CCn1cc(CN2CCC3(CC2)CN(C)CC3COC)cn1 (stereo not drawn)	none
Cn1ccnc1C(=O)N1CC(F)(F)C[C@H]1c1nc(C2CC2)no1	none
CN1C(=O)[C@H]2CN(Cc3ccco3)C[C@H]2C1=O	none
CC(=O)Nc1ccc(NC(=O)CN2C(=O)NC(c3ccccc3Cl)C3=C2COC3=O)cc1 (stereo not drawn)	none
COCCN1CC(C(=O)N(C)Cc2cnn(-c3ccccc3C)c2)CCC1=O (stereo not drawn)	none
CC(C)(C)OC(=O)N1CCC(c2c(C(=O)NCCc3ccccc3)cnn2-c2ccc(F)cc2)CC1	Pf Dd2 inh 11µM
COc1ccccc1-c1nc(C2CC(=O)N(c3ccc(F)c(Cl)c3)C2)no1 (stereo not drawn)	none
O=C(C1C2C(=O)N(CCOc3ccccc3)C[C@@]23C=C[C@@H]1O3)N1CCSCC1 (stereo partly drawn)	none
Cc1cccc(S(=O)(=O)c2cn(Cc3ccc(F)cc3)c3cc(N4CCOCC4)c(F)cc3c2=O)c1	Pf Dd2 inh 6.31µM
COc1ccc(OC)c2nc(-c3cccc(Cl)c3)c(CN3CC(O)C3)cc12	none
O=C(Nc1ccc2c(c1)OCCO2)C1CN(S(=O)(=O)C2CC2)CC12CCCCC2 (stereo not drawn)	Pf Dd2 inh 3.2µM
O=C(Nc1cccc(C(F)(F)F)c1)c1cc2nc(-c3ccco3)cc(C(F)(F)Cl)n2n1	none
O=C(Nc1ccc(F)cc1)N1CCN2C(=O)N(C3CCOCC3)C[C@H]2C1	none
COc1ccc(C2Cn3cnc(C(=O)N4CCC(C(=O)NCC(C)C)CC4)c3CO2)cc1 (stereo not drawn)	none
CCc1nc(-c2c3n(c(=O)n(CC(=O)Nc4ccc(C)cc4)c2=O)CCCC3)no1	none
CC(=O)N1CC2(CCCN2C2COC2)Cc2ccccc21 (stereo not drawn)	none
Cc1cn2nc(C(=O)NCc3ccc(Cl)cc3)cc2c(=O)[nH]1	none
COC(=O)C1=CN(CC(=O)N2CCN(c3ccccc3)CC2)S(=O)(=O)N=C1C	none
CCc1ccc2c(c1)c(=O)c(S(=O)(=O)c1ccc(Cl)cc1)cn2CC	none
Clc1ccc(-c2nnc([C@H]3CCN(Cc4ccccc4)C3)o2)cc1	none
Cc1ccc(-n2ncc(C(=O)Nc3ccc4c(c3)OCO4)c2C2CCN(C(=O)OC(C)(C)C)CC2)cc1	none
Cc1ccc(-n2ncc(C(=O)NCCCN3CCCCC3)c2C2CCN(C(=O)OC(C)(C)C)CC2)c(C)c1	Pf Dd2 inh 8.9µM
CC(=O)N1C[C@@H](C(=O)N2CCN(c3ccccn3)CC2)[C@H](c2nc(C)no2)C1	none
Cc1ccc(C(=O)NC(C(=O)N2CCCC2)C2CCN(C(=O)c3cccc(F)c3)CC2)cc1 (stereo not drawn)	none
Cc1ccc(C)c(N2CCN(C(=O)CN3CCSc4ccccc43)CC2)c1	none
